The values that follow come from PubChem BioAssay (Tox21).

The structures appear in SMILES notation. Activity calls are given as the source filed them. The call rests on the fitted dose curve; in most records, active means well fitted curve in the direction sought with a large enough effect in the repeat runs; inconclusive means weak or mixed curves; inactive means flat fitted curve, though single readings scatter. Positions of bridges follow the written chain, without caps; N, C: chain ends. Non-standard residues stand in square brackets, D forms with d. Residues, ends and D or L forms follow the SMILES beside them. *: point of attachment. Dab(CH2SO3H) = N[C@@H](CCNCS(=O)(=O)O)C(=O)O; X3 = CC[C@@H](C)CCCCC(=O)*; Dab = NCC[C@H](N)C(=O)O

A short description of the assay: qHTS assay to test for compound auto fluorescence at 535 nm (green) in HEK293 cells (AID 720680). Particulars: green autofluorescence 485/535 nm; series mostly up to 46 µM. From the text:
U.S. Tox21 Program National Center for Advancing Translational Sciences [NCATS] NIH Chemical Genomics Center [NCGC] U.S. Environmental Protection Agency [EPA] National Institutes of Environmental Health Sciences [NIEHS] National Toxicology Program [NTP] U.S. Food and Drug Administration [FDA] Tox21 Assay Overview: Compound auto fluorescence often interferes with screening of the compound library against various biological targets and signaling pathways. Some of these compounds may have fluorophoric properties. Such properties may interfere with the assay outputs resulting in false positives and/or negatives. To decrease such complications and ensure the compound activities are relevant in terms of biological response, the Tox21 10K compound library was screened for auto fluorescence. From the fluorophores used as reporter signals in our screening assays, the auto fluorescence equivalencies of compounds against three fluorophores have been evaluated: Triamterene, Fluorescein and Rose Bengal sodium for blue, green and red fluorescence, respectively. The fluorescence intensities were measured using Excitation/Emission wavelengths at 405/460nm, 485/535nm and 540/590nm for blue, green and red labels, respectively. This assay includes the green fluorescence data.
Tox21 Assay Protocol Summary: 2,000 HEK293 cells in 5 uL of culture medium containing 10% dialyzed FBS per well were dispensed into black wall/clear bottom 1536-well plates using a Multidrop Combi Dispenser (Thermo Scientific). The assay plates were incubated for 4-5 hr at 37C to allow cell attachment to the well bottom, followed by the transfer of 23 nL compound or DMSO vehicle by a pintool work station (Kalypsys, San Diego, CA). After the assay plates were incubated overnight at 37C and 5% CO2, fluorescence intensities in the assay plates were measured by an Envision (PerkinElmer, Shelton, CT) plate reader using three labels for measuring blue, green and red fluorescence at […] 460, 535 and 590nm respectively.
Regarding `CN1CCN(CCCN2c3ccccc3Sc3ccc(Cl)cc32)CC1`, the molecule was called inactive.

`NC(=O)[C@H]1O[C@@H](O)[C@H](O)[C@@H](O)[C@@H]1O`: the result was inactive.

As to `C[C@H](O)CN(C)C`, the outcome was inactive.

`COC(=O)C(CN)c1c[nH]c2ccc(OC)cc12` (stereo not given): the result was inactive.

`O=c1[nH]c(=O)n([C@H]2C[C@H](O)[C@@H](CO)O2)cc1/C=C/Br`: the outcome was inactive.

As for `CN(C)CCC(O)(c1ccccc1)c1ccccc1Cl` (stereo not given), the outcome was inactive.

As to `CCc1cn([C@H]2C[C@H](O)[C@@H](CO)O2)c(=O)[nH]c1=O`, the molecule was called inactive.

Turning to `Cc1ccc(Cl)c(N)c1Cl`, the result was inactive.

In the case of `N[C@@H](Cc1cnc[nH]1)C(=O)O`, the molecule was classed as inactive.

For `CC(C)NCC1CCc2cc(CO)c([N+](=O)[O-])cc2N1` (stereo not given), the call was inactive.

On to `CN(C/C=C/c1ccccc1)Cc1cccc2ccccc12`, for which the outcome was inactive.

On to `CN1[C@@H](CC(=O)c2ccccc2)CCC[C@H]1C[C@H](O)c1ccccc1`, for which the outcome was inactive.

For the molecule `O=C(Cn1cnnn1)N[C@@H]1C(=O)N2C(C(=O)O)=C(CSc3nncs3)CS[C@H]12`, the outcome was inactive.

With `CNCCC=C1c2ccccc2CCc2ccccc21`, the molecule was called inactive.

As to `COc1cccc(-c2ccc(/C=C\CN3CCCCCC3)cc2Cl)c1`, the outcome was inactive.

Turning to `C[C@]12O[C@H](C[C@]1(O)CO)n1c3ccccc3c3c4c(c5c6ccccc6n2c5c31)CNC4=O`, the molecule was called inactive.

For `O=C1CC[C@@H](C(=O)N[C@H]2C[C@@H]2c2ccccc2)N1`, the result was inactive.

For the molecule `CN[C@H]1CC[C@@H](c2ccc(Cl)c(Cl)c2)c2ccc(S(N)(=O)=O)cc21`, the molecule was classed as inactive.

As to `CC[C@@H](C)CCCCC(=O)N[C@@H](CCNCS(=O)(=O)O)C(=O)N[C@H](C(=O)N[C@@H](CCNCS(=O)(=O)O)C(=O)N[C@H]1CCNC(=O)[C@H]([C@@H](C)O)NC(=O)[C@H](CCNCS(=O)(=O)O)NC(=O)[C@H](CCNCS(=O)(=O)O)NC(=O)[C@H](CC(C)C)NC(=O)[C@@H](CC(C)C)NC(=O)[C@H](CCNCS(=O)(=O)O)NC1=O)[C@@H](C)O` (X3-[Dab(CH2SO3H)]T[Dab(CH2SO3H)][Dab][Dab(CH2SO3H)][dL]L[Dab(CH2SO3H)][Dab(CH2SO3H)]T; lactam 4-C), the result was inactive.

For `CCC1OC(=O)C[C@@H](O)[C@H](C)[C@@H](O[C@@H]2O[C@H](C)C[C@H](N(C)C)[C@H]2O)[C@@H](CC=O)C[C@@H](C)C(=O)/C=C/[C@]2(C)OC2C1C` (stereo not given in full), the result was inactive.

On to `NS(=O)(=O)c1cc(Cl)c(Cl)c(S(N)(=O)=O)c1`, for which the outcome was inactive.

Regarding `CN1C(=O)C[C@@H](C(=O)N[C@@H](Cc2cnc[nH]2)C(=O)N2CCC[C@H]2C(N)=O)NC1=O`, the molecule was classed as inactive.

With `CCCCCCCCCCCCCCCC(=O)OC[C@H](COP(=O)([O-])OCC[N+](C)(C)C)OC(=O)CCCCCCCCCCCCCCC`, the result was inactive.

For `CCN(CC)C(=O)[C@]1(c2ccccc2)C[C@@H]1CN`, the molecule was classed as inactive.

Consider `Clc1nc(C(Cl)(Cl)Cl)c(Cl)c(Cl)c1Cl`, for which the molecule was classed as inactive.

For the molecule `N[C@H](C(=O)O)[C@@H]1CC(Cl)=NO1`, the call was inactive.

As for `CC(C)[N+]1(C)[C@@H]2CC[C@H]1CC(OC(=O)C(CO)c1ccccc1)C2` (stereo not given in full), the outcome was inactive.

As for `Nc1cc(Cl)c(NC2=NCCN2)c(Cl)c1`, the result was inactive.

Regarding `CCCCCCCCCCCC[n+]1ccc2ccccc2c1`, the molecule was called inactive.

As for `NCCCC[C@H](NC(=O)[C@@H]1CCCN1C(=O)[C@@H]1CSSC[C@H](N)C(=O)N[C@@H](Cc2ccc(O)cc2)C(=O)N[C@@H](Cc2ccccc2)C(=O)N[C@@H](CCC(N)=O)C(=O)N[C@@H](CC(N)=O)C(=O)N1)C(=O)NCC(N)=O`, the molecule was called inactive.

For the molecule `Nc1ccc(N)c([N+](=O)[O-])c1`, the outcome was inactive.

As to `Oc1ccc(Cl)cc1C1CCCC1`, the molecule was called inactive.

`CN(Cc1ccccc1)Cc1ccccc1`: the molecule was classed as inactive.

With `O=C(O)c1cc(=O)c2c3nc4ccccc4oc-3cc(=O)c2[nH]1`, the molecule was classed as inactive.

Take `CCN(CC)C(=O)c1cccnc1`: the outcome was inactive.

For `c1ccc(-n2cnnn2)cc1`, the outcome was inactive.

Consider `CCOC(=O)Cc1ccc(-c2ccccc2)cc1`, for which the outcome was inactive.

In the case of `COC(=O)[C@H]1[C@H]2C[C@H]3c4[nH]c5ccccc5c4CCN3C[C@H]2CC[C@@H]1O`, the outcome was inactive.

For the molecule `CN(C)CCc1c[nH]c2ccc(Cn3cncn3)cc12`, the outcome was inactive.

`CC(=O)NC[C@H]1CN(c2ccc(N3CCOCC3)c(F)c2)C(=O)O1`: the result was inactive.
